# Test results from paper PMC7862700, “An all-to-all approach to the identification of sequence-specific readers for epigenetic DNA modifications on cytosine”.
# Assays:
# Assay in all cases: DAPPL (digital affinity profiling via proximity ligation, sequencing); 10 mM Tris-HCl pH 7.5, 50 mM NaCl, 1 mM DTT, 4% glycerol, room temperature, 30 min; GST-TFs on glutathione beads, 16-mer random dsDNA library, 0.1% formaldehyde crosslink after washing; high values mean tight binding
# FLI1 = target: T1, FLI1 (Homo sapiens, UniProt Q01543 1-452); conditions: protein: recombinant; tags: N-terminal GST; dsDNA, one strand shown
# T1 sequence: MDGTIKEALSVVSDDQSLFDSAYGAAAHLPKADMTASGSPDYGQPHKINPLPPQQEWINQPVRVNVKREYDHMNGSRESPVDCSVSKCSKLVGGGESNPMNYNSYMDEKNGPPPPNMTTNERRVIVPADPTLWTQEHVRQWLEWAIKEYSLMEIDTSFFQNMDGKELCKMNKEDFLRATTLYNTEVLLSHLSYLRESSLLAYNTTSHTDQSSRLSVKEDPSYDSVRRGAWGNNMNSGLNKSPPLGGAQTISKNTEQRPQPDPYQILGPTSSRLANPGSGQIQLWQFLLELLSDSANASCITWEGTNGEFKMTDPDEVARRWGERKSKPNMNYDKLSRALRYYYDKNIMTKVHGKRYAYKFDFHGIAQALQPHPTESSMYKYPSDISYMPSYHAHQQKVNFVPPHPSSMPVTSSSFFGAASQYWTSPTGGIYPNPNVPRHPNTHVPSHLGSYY
# Outline: (§1)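 Human transcription factors were made in yeast as GST fusions, captured on glutathione beads and barcoded with DNA. With a tag-only sample included, the pool was incubated with 200 nmole of a random double-stranded 16-mer DNA library in Tris/NaCl/DTT/glycerol buffer at room temperature for 30 min, then crosslinked with 0.1% formaldehyde after washing, ligated by proximity, amplified and sequenced. For binding signal, each hexamer's read frequency for a factor is divided by its frequency for the tag-only sample.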
# ELK1 = target: T2, ELK1 (Homo sapiens, UniProt P19419 1-428); conditions: protein: recombinant; tags: N-terminal GST; dsDNA, one strand shown
# T2 sequence: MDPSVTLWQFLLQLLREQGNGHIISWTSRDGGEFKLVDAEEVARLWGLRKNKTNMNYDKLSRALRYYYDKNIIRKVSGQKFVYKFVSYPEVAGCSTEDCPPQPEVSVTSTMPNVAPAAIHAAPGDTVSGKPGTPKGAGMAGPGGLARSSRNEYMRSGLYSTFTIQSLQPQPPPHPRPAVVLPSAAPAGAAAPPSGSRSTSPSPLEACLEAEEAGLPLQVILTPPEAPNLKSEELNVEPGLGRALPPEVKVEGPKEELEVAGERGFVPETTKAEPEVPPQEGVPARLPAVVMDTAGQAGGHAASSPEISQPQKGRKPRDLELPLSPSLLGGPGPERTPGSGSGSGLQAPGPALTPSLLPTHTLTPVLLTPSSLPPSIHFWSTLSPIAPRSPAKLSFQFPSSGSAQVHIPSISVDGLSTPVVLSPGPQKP
# Outline: as §1
# GABPA = target: T3, GABPA (Homo sapiens, UniProt Q06546 1-454); conditions: protein: recombinant; tags: N-terminal GST; dsDNA, one strand shown
# T3 sequence: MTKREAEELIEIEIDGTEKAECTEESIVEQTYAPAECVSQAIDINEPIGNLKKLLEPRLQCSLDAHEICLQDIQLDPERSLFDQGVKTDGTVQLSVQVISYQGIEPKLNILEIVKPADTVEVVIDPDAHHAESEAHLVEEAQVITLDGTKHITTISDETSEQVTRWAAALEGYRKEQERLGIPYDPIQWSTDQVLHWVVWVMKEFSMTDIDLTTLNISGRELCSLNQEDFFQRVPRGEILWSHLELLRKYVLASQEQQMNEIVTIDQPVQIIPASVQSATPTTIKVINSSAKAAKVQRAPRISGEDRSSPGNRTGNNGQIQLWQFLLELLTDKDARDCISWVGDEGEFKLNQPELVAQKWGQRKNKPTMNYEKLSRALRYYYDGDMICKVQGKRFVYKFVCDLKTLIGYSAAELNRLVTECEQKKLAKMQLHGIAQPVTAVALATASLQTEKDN
# Outline: as §1
# ERG = target: T4, ERG (Homo sapiens, UniProt P11308 1-479); conditions: protein: recombinant; tags: N-terminal GST; dsDNA, one strand shown
# T4 sequence: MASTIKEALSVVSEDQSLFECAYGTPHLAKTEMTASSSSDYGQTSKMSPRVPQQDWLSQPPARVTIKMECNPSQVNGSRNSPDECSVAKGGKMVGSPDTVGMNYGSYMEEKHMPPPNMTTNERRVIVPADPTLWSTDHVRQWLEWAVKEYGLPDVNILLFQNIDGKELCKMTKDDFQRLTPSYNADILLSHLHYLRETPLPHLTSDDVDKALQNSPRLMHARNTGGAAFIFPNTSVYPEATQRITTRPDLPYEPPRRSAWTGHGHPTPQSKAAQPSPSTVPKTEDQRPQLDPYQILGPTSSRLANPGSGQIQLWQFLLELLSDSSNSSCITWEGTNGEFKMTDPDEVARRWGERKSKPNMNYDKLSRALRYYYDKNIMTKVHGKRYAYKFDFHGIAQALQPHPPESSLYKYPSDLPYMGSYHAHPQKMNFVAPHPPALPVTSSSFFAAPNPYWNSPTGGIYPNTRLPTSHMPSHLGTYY
# Outline: as §1
# ELF1 = ELF1 (Homo sapiens, UniProt P32519 1-619); conditions: protein: recombinant; tags: N-terminal GST; dsDNA, one strand shown
# Outline: as §1
# EHF = target: T5, EHF (Homo sapiens, UniProt Q9NZC4 1-300); conditions: protein: recombinant; tags: N-terminal GST; dsDNA, one strand shown
# T5 sequence: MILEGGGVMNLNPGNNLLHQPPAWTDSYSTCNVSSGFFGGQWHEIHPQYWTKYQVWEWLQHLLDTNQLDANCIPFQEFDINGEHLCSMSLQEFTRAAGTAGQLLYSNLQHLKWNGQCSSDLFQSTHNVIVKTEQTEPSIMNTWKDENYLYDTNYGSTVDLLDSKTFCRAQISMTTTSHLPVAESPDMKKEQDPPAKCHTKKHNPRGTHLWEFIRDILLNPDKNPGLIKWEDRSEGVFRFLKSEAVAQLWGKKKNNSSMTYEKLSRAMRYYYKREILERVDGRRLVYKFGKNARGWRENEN
# Outline: as §1
# SPI1 = SPI1 (Homo sapiens, UniProt P17947 1-270); conditions: protein: recombinant; tags: N-terminal GST; dsDNA, one strand shown
# Outline: as §1
# SPIB = SPIB (Homo sapiens, UniProt Q01892 1-262); conditions: protein: recombinant; tags: N-terminal GST; dsDNA, one strand shown
# Outline: as §1
# ELK3 = target: T6, ELK3 (Homo sapiens, UniProt P41970 1-407); conditions: protein: recombinant; tags: N-terminal GST; dsDNA, one strand shown
# T6 sequence: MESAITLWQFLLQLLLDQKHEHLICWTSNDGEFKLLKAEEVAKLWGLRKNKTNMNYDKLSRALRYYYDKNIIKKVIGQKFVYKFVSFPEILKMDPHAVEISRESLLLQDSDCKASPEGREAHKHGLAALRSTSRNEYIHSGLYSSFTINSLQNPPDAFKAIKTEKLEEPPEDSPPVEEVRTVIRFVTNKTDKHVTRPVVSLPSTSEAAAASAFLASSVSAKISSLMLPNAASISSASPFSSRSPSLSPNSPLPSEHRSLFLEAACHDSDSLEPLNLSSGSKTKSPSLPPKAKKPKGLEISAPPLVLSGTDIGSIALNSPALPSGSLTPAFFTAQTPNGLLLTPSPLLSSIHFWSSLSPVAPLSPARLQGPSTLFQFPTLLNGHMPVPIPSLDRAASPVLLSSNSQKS
# Outline: as §1
# FEV = target: T7, FEV (Homo sapiens, UniProt Q99581 1-238); conditions: protein: recombinant; tags: N-terminal GST; dsDNA, one strand shown
# T7 sequence: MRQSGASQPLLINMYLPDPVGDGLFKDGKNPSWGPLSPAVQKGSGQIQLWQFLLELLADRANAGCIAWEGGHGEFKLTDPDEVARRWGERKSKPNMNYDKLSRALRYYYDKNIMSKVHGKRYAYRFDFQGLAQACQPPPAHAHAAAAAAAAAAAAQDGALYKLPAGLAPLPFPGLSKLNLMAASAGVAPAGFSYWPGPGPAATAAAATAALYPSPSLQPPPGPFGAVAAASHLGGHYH
# Outline: as §1
# ETV5 = ETV5 (Homo sapiens, UniProt P41161 1-510); conditions: protein: recombinant; tags: N-terminal GST; dsDNA, one strand shown
# Outline: as §1
# HSF1 = HSF1 (Homo sapiens, UniProt Q00613 1-529); conditions: protein: recombinant; tags: N-terminal GST; chain copies: 3; dsDNA, one strand shown
# Outline: as §1
# SPIC = target: T8, SPIC (Homo sapiens, UniProt Q8N5J4 1-248); conditions: protein: recombinant; tags: N-terminal GST; dsDNA, one strand shown
# T8 sequence: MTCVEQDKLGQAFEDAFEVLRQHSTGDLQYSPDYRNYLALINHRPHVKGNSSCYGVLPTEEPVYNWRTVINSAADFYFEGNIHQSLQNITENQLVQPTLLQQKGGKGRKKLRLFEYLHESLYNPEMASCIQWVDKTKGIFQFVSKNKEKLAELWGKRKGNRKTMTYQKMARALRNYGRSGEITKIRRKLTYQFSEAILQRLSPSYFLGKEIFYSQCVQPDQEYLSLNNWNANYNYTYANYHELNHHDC
# Outline: as §1
# ELF4 = ELF4 (Homo sapiens, UniProt Q99607 1-663); conditions: protein: recombinant; tags: N-terminal GST; dsDNA, one strand shown
# Outline: as §1
# ELK4 = target: T9, ELK4 (Homo sapiens, UniProt P28324-2 1-405); conditions: protein: recombinant; tags: N-terminal GST; dsDNA, one strand shown
# T9 sequence: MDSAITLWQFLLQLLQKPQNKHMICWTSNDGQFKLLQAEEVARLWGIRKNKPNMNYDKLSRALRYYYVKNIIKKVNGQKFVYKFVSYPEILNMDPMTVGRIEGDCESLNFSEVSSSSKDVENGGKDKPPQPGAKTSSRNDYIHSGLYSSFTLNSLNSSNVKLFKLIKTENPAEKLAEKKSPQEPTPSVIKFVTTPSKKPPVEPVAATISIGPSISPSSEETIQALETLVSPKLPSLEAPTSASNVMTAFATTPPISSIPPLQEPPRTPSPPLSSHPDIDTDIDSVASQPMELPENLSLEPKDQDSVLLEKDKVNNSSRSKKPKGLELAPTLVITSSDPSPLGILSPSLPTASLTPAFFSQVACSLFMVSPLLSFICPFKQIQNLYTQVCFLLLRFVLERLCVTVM
# Outline: as §1
# ETV2 = target: T10, ETV2 (Homo sapiens, UniProt O00321 1-342); conditions: protein: recombinant; tags: N-terminal GST; dsDNA, one strand shown
# T10 sequence: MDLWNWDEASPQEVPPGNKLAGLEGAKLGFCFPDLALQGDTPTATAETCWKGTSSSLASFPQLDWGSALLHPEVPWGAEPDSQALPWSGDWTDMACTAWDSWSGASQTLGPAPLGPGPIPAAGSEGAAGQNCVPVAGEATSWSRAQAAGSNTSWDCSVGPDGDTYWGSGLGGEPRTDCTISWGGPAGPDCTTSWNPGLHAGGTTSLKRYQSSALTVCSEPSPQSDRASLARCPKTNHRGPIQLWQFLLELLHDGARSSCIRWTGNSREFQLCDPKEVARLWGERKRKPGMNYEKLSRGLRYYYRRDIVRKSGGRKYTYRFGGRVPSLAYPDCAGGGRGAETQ
# Outline: as §1
# ELF3 = target: T11, ELF3 (Homo sapiens, UniProt P78545 1-371); conditions: protein: recombinant; tags: N-terminal GST; dsDNA, one strand shown
# T11 sequence: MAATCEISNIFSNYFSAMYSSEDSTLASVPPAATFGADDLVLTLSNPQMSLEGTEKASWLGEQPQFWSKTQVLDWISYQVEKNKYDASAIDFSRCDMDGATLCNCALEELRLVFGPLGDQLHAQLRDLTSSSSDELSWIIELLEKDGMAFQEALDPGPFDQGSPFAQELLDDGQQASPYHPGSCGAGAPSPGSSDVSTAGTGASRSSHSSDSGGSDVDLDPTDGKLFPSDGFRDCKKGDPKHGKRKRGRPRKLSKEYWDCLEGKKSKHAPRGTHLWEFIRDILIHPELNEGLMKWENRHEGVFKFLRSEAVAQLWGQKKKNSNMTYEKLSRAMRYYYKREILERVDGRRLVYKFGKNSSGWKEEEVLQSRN
# Outline: as §1
# CRX = CRX (Homo sapiens, UniProt O43186 1-299); conditions: protein: recombinant; tags: N-terminal GST; dsDNA, one strand shown
# Outline: as §1
# ETV1 = ETV1 (Homo sapiens, UniProt P50549 1-477); conditions: protein: recombinant; tags: N-terminal GST; dsDNA, one strand shown
# Outline: as §1
# Chain of ELF1 (P32519 whole entry): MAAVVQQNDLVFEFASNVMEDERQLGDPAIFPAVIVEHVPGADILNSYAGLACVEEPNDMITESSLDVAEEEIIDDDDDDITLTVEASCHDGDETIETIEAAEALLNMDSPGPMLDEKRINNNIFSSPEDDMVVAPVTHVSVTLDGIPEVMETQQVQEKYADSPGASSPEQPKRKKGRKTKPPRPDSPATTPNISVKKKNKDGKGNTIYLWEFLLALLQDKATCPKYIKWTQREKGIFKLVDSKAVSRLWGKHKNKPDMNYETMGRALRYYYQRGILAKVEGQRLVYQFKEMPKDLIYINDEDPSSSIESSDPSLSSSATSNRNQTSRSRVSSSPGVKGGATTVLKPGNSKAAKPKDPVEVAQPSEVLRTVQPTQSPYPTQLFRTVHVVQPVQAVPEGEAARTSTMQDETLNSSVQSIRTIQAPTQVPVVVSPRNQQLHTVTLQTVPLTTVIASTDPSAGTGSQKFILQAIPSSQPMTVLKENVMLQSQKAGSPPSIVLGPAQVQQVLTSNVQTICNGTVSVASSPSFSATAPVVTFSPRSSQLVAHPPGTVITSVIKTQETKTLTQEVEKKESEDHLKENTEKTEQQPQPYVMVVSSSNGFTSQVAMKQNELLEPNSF
# Chain of SPIB (Q01892 whole entry): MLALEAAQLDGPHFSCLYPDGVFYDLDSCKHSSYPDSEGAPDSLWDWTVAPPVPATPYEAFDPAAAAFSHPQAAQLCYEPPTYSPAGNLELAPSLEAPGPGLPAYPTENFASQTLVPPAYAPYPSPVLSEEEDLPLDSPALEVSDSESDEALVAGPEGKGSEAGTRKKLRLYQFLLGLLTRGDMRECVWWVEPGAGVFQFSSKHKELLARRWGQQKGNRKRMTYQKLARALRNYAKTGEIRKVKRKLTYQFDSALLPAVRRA
# Chain of CRX (O43186 whole entry): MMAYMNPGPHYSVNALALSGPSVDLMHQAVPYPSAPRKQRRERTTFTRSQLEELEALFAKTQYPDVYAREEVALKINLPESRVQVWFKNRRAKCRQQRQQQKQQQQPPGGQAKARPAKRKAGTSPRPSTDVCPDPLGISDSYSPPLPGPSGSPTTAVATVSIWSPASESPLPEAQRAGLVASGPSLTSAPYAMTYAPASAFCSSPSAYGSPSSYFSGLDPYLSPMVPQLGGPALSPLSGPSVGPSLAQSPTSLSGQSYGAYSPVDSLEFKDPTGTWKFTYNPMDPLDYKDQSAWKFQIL
# Chain of ETV5 (P41161 whole entry): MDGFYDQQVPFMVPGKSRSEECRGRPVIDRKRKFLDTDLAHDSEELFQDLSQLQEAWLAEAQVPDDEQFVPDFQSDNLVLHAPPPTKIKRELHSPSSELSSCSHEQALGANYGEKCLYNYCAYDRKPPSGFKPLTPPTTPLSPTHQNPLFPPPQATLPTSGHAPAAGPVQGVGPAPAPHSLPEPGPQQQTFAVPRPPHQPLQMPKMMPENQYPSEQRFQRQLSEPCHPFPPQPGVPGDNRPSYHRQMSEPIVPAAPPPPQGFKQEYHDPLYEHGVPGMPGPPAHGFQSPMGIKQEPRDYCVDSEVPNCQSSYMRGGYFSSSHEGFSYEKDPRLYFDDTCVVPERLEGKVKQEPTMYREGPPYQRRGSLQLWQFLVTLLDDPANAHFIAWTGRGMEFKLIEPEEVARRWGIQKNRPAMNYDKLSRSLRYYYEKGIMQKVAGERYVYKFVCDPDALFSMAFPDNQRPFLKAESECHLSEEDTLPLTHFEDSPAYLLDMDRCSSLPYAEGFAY
# Chain of HSF1 (Q00613 whole entry): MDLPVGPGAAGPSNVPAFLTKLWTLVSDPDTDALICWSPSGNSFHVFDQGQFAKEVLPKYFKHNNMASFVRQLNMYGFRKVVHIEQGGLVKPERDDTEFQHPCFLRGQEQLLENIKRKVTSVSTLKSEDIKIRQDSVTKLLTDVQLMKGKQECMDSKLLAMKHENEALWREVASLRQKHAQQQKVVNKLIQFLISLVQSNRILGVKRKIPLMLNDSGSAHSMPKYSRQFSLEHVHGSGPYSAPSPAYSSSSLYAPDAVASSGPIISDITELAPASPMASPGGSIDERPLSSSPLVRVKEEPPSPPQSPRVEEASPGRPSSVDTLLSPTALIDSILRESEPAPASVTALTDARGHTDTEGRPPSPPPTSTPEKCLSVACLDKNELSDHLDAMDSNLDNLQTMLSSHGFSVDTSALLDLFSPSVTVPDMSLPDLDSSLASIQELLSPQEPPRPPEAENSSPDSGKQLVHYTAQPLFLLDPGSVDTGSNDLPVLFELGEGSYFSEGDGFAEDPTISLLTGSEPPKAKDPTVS
# Chain of ELF4 (Q99607 whole entry): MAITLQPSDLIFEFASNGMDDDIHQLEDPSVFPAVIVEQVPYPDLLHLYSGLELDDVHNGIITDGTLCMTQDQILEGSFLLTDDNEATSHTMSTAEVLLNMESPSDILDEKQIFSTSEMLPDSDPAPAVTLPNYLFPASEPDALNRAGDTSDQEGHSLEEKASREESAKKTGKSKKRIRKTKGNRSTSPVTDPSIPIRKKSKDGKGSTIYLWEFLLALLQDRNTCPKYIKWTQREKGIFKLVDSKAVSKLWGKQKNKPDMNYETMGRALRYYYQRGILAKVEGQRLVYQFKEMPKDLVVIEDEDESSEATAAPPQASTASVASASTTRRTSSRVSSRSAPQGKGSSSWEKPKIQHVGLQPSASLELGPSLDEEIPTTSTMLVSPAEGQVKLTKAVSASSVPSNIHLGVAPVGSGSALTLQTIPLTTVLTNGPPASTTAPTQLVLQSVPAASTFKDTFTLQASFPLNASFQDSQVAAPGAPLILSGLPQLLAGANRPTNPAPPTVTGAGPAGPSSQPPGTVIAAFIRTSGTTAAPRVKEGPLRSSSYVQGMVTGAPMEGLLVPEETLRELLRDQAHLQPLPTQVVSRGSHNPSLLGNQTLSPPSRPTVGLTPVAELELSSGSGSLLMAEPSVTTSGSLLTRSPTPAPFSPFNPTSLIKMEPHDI
# Chain of ETV1 (P50549 whole entry): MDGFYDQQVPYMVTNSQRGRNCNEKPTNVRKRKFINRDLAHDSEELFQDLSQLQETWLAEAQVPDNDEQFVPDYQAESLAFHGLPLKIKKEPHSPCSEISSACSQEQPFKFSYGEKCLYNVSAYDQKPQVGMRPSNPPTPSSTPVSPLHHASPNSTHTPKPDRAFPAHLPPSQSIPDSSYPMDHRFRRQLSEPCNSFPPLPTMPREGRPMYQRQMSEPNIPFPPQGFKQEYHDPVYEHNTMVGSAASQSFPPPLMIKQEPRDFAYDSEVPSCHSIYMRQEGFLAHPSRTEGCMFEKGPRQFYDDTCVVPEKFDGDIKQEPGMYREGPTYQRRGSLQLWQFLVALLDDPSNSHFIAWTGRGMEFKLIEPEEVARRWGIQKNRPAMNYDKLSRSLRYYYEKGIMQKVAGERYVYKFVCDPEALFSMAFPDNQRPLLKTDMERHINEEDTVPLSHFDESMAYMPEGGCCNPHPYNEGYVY
sequence,measurement,setting,value
ATACTA,binding signal,FLI1,"1.16 fold enrichment (6-mer frequency, TF over GST control)"
same,binding signal,ELK1,"1.11 fold enrichment (6-mer frequency, TF over GST control)"
same,binding signal,GABPA,"1.25 fold enrichment (6-mer frequency, TF over GST control)"
same,binding signal,ERG,"1.17 fold enrichment (6-mer frequency, TF over GST control)"
same,binding signal,ELF1,"1.21 fold enrichment (6-mer frequency, TF over GST control)"
same,binding signal,EHF,"1.22 fold enrichment (6-mer frequency, TF over GST control)"
same,binding signal,SPI1,"1.13 fold enrichment (6-mer frequency, TF over GST control)"
same,binding signal,SPIB,"1.22 fold enrichment (6-mer frequency, TF over GST control)"
same,binding signal,ELK3,"1.06 fold enrichment (6-mer frequency, TF over GST control)"
same,binding signal,FEV,"1.13 fold enrichment (6-mer frequency, TF over GST control)"
same,binding signal,ETV5,"1.13 fold enrichment (6-mer frequency, TF over GST control)"
same,binding signal,HSF1,"1.34 fold enrichment (6-mer frequency, TF over GST control)"
same,binding signal,SPIC,"1.1 fold enrichment (6-mer frequency, TF over GST control)"
same,binding signal,ELF4,"1.19 fold enrichment (6-mer frequency, TF over GST control)"
same,binding signal,ELK4,"1.19 fold enrichment (6-mer frequency, TF over GST control)"
same,binding signal,ETV2,"1.14 fold enrichment (6-mer frequency, TF over GST control)"
same,binding signal,ELF3,"1.08 fold enrichment (6-mer frequency, TF over GST control)"
same,binding signal,CRX,"1.38 fold enrichment (6-mer frequency, TF over GST control)"
same,binding signal,ETV1,"1.1 fold enrichment (6-mer frequency, TF over GST control)"
